In PubChem BioAssay (Tox21):
Inconclusive results are not listed. Activity calls are given as the source filed them. Unless noted, calls come from the whole dose curve; as a rule, active = well fitted curve in the direction sought with a large enough effect in the repeat runs; inconclusive = weak or mixed curves; inactive = no such curve, though single readings can be large; an effect the other way counts as inactive or inconclusive.

Key:
[1] = qHTS assay to identify small molecule antagonists of the thyroid receptor (TR) signaling pathway - cell viability counter screen (AID 743064); note: nearly all actives have a fitted effect of over 50% in size
In short: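 Same-well viability check: GH3.TRE-Luc cells stimulated with 1 nM T3 alongside test compound for 23.5 h, followed by CellTiter-Fluor fluorescence.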

[2] = qHTS assay to identify small molecule antagonists of the thyroid receptor (TR) signaling pathway (AID 743065); note: series mostly up to about 70 µM; nearly all actives have a fitted effect of over 55% in size
In short: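 Antagonism measured as loss of luciferase signal in GH3 cells stably carrying a TRE-luciferase reporter, co-treated with compound and T3 (1 nM final) for 23.5 h at 37 C. Viability was read in the same well by CellTiter-Fluor.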

[3] = system: thyroid hormone receptor (rat, GH3 cells); assay: qHTS assay to identify small molecule agonists of the thyroid receptor (TR) signaling pathway (AID 743066; calls by dose curve)
[4] = target: Estrogen receptor (Homo sapiens) (UniProt P03372); assay: qHTS assay to identify small molecule antagonists of the estrogen receptor alpha (ER-alpha) signaling pathway (AID 743069; active = well fitted curve in the direction sought with a large enough effect in the signal ratio in the repeat runs, not every such curve was filed as active; the % refers to the signal ratio)
Sequence of Estrogen receptor (Homo sapiens) (P03372 whole entry, looked up): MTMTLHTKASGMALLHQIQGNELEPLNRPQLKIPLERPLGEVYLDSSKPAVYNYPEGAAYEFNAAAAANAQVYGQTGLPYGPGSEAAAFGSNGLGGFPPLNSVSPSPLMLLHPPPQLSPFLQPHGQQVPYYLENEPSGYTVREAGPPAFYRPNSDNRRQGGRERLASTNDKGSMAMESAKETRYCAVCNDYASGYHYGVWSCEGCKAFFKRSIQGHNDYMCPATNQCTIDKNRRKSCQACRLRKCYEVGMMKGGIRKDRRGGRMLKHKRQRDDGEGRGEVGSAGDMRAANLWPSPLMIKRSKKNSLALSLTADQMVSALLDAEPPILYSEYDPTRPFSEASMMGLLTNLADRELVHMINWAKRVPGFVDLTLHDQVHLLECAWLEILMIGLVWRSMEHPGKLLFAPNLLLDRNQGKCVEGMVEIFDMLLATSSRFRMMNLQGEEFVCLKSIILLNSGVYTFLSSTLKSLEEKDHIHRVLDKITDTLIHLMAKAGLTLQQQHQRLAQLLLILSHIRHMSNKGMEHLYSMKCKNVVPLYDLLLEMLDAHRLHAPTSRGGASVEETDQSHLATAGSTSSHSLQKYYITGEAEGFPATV
In short: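 Compound effects are measured against 17beta-estradiol stimulation in HEK293 cells with a UAS-controlled beta-lactamase reporter for ER-alpha. Exposure lasts 18 hr at 37C; LiveBLAzer B/G FRET substrate follows for 2 hr at room temperature.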

[5] = qHTS assay to identify small molecule antagonists of the estrogen receptor alpha (ER-alpha) signaling pathway - cell viability counter screen (AID 743074; calls by dose curve;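 note: HEK293 cells carrying ER-alpha-UAS-bla reporter stimulated with 17beta-estradiol; nearly all actives have a fitted effect of over 45% in size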)
[6] = target: Estrogen receptor (Homo sapiens) (UniProt P03372); assay: qHTS assay to identify small molecule agonists of the estrogen receptor alpha (ER-alpha) signaling pathway (AID 743075; calls by dose curve)
[7] = qHTS assay to identify small molecule antagonists of the estrogen receptor alpha (ER-alpha) signaling pathway using the BG1 cell line (AID 743080; calls by dose curve;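 note: BG1 cells stimulated with 17beta-estradiol alongside compound; series mostly up to about 70 µM; nearly all actives have a fitted effect of over 25% in size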)
In short: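 Luminescence from a 4×ERE-luciferase reporter in BG1-Luc-4E2 cells served as read-out. Cells, pre-cultured 5 days in stripped-serum phenol-red-free medium, were exposed to compound with 17beta-estradiol co-stimulation for 21.5 h at 37 C.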

[8] = qHTS assay to identify small molecule antagonists of the estrogen receptor alpha (ER-alpha) signaling pathway using the BG1 cell line - cell viability counter screen (AID 743081);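 note: compound given together with 17beta-estradiol as the ER stimulus; series mostly up to about 70 µM; nearly all actives have a fitted effect of over 45% in size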
[9] = target: Aromatase (Homo sapiens) (UniProt P11511); assay: qHTS assay to identify aromatase inhibitors (AID 743083); note: series mostly up to about 70 µM; nearly all actives have a fitted effect of over 55% in size
Sequence of Aromatase (Homo sapiens) (P11511 whole entry, looked up): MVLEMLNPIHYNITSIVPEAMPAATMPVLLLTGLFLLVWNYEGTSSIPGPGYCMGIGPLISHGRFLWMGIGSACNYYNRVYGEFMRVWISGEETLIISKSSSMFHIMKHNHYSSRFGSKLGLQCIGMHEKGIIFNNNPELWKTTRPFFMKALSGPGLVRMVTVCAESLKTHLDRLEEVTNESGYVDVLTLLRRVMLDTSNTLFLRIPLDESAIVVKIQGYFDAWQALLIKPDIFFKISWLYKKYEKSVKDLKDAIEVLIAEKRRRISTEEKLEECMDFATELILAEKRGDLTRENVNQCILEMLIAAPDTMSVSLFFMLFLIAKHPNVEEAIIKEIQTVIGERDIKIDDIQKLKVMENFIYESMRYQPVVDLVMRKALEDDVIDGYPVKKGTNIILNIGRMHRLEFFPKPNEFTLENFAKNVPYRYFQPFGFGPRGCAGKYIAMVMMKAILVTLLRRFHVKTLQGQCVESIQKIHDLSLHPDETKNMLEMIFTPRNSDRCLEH

[10] = qHTS assay to identify aromatase inhibitors - cell viability counter screen (AID 743084);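 note: cells stimulated with testosterone during compound exposure; nearly all actives have a fitted effect of over 55% in size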
[11] = target: Aryl hydrocarbon receptor (Homo sapiens) (UniProt P35869); assay: qHTS assay to identify small molecule that activate the aryl hydrocarbon receptor (AhR) signaling pathway (AID 743085);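 note: HG2L7.5c1 human HepG2 liver cells with stably integrated DRE-driven firefly reporter; series mostly up to about 70 µM; nearly all actives have a fitted effect of over 15% in size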
Sequence of Aryl hydrocarbon receptor (Homo sapiens) (P35869 whole entry, looked up): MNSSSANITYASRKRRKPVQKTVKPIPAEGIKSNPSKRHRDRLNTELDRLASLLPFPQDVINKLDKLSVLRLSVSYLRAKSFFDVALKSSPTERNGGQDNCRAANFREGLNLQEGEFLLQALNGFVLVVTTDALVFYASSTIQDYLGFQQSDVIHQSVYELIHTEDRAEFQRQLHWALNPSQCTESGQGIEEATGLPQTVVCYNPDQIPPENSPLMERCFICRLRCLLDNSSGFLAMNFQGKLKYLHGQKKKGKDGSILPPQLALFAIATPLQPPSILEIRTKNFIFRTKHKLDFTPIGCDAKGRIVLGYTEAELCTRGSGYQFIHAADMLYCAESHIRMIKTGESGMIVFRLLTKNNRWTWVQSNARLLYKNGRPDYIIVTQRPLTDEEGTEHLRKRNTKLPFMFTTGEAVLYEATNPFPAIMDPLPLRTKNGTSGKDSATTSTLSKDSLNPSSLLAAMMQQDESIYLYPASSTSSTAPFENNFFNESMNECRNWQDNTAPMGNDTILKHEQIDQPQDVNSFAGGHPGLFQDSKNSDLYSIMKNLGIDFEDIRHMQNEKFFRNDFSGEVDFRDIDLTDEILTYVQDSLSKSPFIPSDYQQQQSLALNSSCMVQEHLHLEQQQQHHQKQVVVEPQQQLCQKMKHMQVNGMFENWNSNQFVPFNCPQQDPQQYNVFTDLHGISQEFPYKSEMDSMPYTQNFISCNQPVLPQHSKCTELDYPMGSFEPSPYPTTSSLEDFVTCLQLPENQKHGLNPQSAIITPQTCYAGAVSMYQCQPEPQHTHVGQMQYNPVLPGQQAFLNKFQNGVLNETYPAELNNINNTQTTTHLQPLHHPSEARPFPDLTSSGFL
In short: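 Reporter assay in engineered HepG2 line HG2L7.5c1, whose plasmid carries twenty dioxin responsive elements upstream of firefly luciferase. Treatment lasted 24 h at 37C; ONE-Glo luminescence gauged induction.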

[12] = target: Peroxisome proliferator-activated receptor gamma (Homo sapiens) (UniProt P37231); assay: qHTS assay to identify small molecule agonists of the peroxisome proliferator-activated receptor gamma (PPARg) signaling pathway (AID 743094; active = well fitted activation curve with a large enough effect in the signal ratio in the repeat runs, not every such curve was filed as active; the % refers to the signal ratio)
Sequence of Peroxisome proliferator-activated receptor gamma (Homo sapiens) (P37231 whole entry, looked up): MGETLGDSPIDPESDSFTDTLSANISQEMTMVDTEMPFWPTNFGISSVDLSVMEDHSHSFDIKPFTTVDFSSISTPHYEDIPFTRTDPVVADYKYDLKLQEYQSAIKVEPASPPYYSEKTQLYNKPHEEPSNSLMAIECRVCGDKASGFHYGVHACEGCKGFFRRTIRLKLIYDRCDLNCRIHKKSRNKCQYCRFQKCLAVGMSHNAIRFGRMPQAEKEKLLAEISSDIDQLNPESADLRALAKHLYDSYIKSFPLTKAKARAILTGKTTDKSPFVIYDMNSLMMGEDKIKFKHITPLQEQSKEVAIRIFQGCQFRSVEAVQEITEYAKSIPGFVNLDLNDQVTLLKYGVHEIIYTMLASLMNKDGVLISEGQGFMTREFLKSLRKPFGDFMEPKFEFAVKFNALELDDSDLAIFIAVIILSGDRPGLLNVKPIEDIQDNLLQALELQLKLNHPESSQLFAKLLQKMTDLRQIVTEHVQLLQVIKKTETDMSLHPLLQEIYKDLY
In short: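 Quantitative HTS agonist mode: stable HEK293H line with UAS-beta-lactamase reporter under PPARg control, 17 h compound exposure at 37C, fluorescence after 1 h FRET substrate loading at room temperature.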

[13] = target: Peroxisome proliferator-activated receptor gamma (Homo sapiens) (UniProt P37231); assay: qHTS assay to identify small molecule antagonists of the peroxisome proliferator-activated receptor gamma (PPARg) signaling pathway (AID 743191; calls by dose curve; note: series mostly up to about 63 µM; nearly all actives have a fitted effect of over 30% in size)
In short: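 Beta-lactamase reporter under UAS control in HEK293H PPARg-bla cells; compound treatment 17 h at 37C. Read-out: fluorescence intensity after 1 h room-temperature incubation with LiveBLAzer B/G FRET substrate.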

[14] = qHTS assay to identify small molecule antagonists of the peroxisome proliferator-activated receptor gamma (PPARg) signaling pathway - cell viability counter screen (AID 743194); note: nearly all actives have a fitted effect of over 55% in size
In short: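 Viability was measured as CellTiter-Glo luminescence in GeneBLAzer PPARg UAS-bla HEK293H cells. These cells had been exposed 17 h at 37 C to compounds together with rosiglitazone at 50 nM final, with the beta-lactamase readout taken in the same wells.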

[15] = qHTS assay for small molecule agonists of the antioxidant response element (ARE) signaling pathway (AID 743202; active = well fitted activation curve with a large enough effect in the signal ratio in the repeat runs, not every such curve was filed as active; the % refers to the signal ratio)
In short: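 An ARE-responsive beta-lactamase gene stably integrated in HepG2 cells serves as reporter. After 5 h plating and 16 h compound incubation at 37 C, fluorescence of the B/G FRET substrate was measured.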

[16] = qHTS assay for small molecule agonists of the antioxidant response element (ARE) signaling pathway - cell viability counter screen (AID 743203; calls by dose curve; note: nearly all actives have a fitted effect of over 55% in size)
In short: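 Seeded at 2,000 cells/well, ARE-bla HepG2 cells were incubated 5 hrs before compound addition. After 16 hrs of treatment at 37C with 5% CO2, CellTiter-Glo reagent was added and luminescence read 30 min later.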

[17] = qHTS assay for small molecule activators of the heat shock response signaling pathway - cell viability counter screen (AID 743209); note: nearly all actives have a fitted effect of over 50% in size
In short: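 First, HSE-bla HeLa cells were seeded at 1500 cells/well and kept overnight at 37 C. Next, compounds were pinned in and incubated 5 h. After the FRET substrate step, CellTiter-Glo was added and luminescence read 30 min later.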

[18] = qHTS assay for small molecule activators of the heat shock response signaling pathway (AID 743210; active = well fitted activation curve with a large enough effect in the signal ratio in the repeat runs, with a control signal flat, not every such curve was filed as active; the % refers to the signal ratio;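 note: HeLa cells with beta-lactamase reporter driven by heat shock elements; series mostly up to about 63 µM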)
In short: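 In HSE-bla HeLa cells, 5 h compound incubation (37 C) precedes addition of LiveBLAzer B/G substrate; after 2.5 h at room temperature, fluorescence intensity indicates reporter induction.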

[19] = target: Estrogen receptor (Homo sapiens) (UniProt P03372); assay: qHTS assay to identify small molecule agonists of the estrogen receptor alpha (ER-alpha) signaling pathway using the BG1 cell line (AID 743079); note: nearly all actives have a fitted effect of over 20% in size
[20] = qHTS assay to identify small molecule that activate the aryl hydrocarbon receptor (AhR) signaling pathway - cell viability counter screen (AID 743086);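 note: HepG2 liver cells carrying the AhR DRE luciferase reporter; series mostly up to about 70 µM; nearly all actives have a fitted effect of over 45% in size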
In short: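 Cytotoxicity counter screen: CellTiter-Fluor signal (30 min, 37 C) in 4000 HepG2 cells/well carrying the DRE-luciferase reporter, following 24 h compound exposure at 37 C.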

Measured: Potency

C=CCCC(=O)O
inactive: [1] | [2] | [3] | [4] | [5] | [6] | [7] | [8] | [9] | [10] | [11] | [12] | [13] | [14] | [15] | [16] | [17] | [18]

O=C(O)CNC(=O)c1ccc(CO)o1
inactive: [1] | [2] | [3] | [4] | [5] | [6] | [19] | [7] | [8] | [9] | [10] | [11] | [20] | [12] | [14] | [16] | [17] | [18]

O=S(=O)(O)c1cccc(S(=O)(=O)O)c1
inactive: [1] | [2] | [3] | [4] | [5] | [6] | [19] | [8] | [9] | [10] | [11] | [20] | [12] | [13] | [14] | [16] | [17]

CC(=O)NC(=O)c1ccccc1O
inactive: [1] | [2] | [3] | [4] | [5] | [6] | [19] | [8] | [9] | [10] | [11] | [20] | [12] | [13] | [15] | [16] | [17] | [18]

[O-][n+]1cccc(CO)c1
inactive: [1] | [2] | [3] | [4] | [5] | [6] | [7] | [8] | [9] | [11] | [20] | [12] | [13] | [15] | [16] | [17] | [18]

CC(C)(C)c1ccc(-c2ccc(C(C)(C)C)cc2)cc1
inactive: [1] | [2] | [3] | [4] | [5] | [6] | [19] | [8] | [9] | [10] | [11] | [20] | [12] | [14] | [15] | [16] | [17]

O=C(CO)[C@@H](O)[C@H](O)[C@@H](O)CO
inactive: [1] | [2] | [3] | [4] | [5] | [6] | [19] | [8] | [9] | [10] | [11] | [20] | [12] | [13] | [14] | [15] | [16] | [17] | [18]

CCCOC(=O)CC
inactive: [1] | [2] | [3] | [4] | [5] | [6] | [19] | [8] | [9] | [10] | [11] | [20] | [12] | [13] | [14] | [15] | [17] | [18]
